# Experimental data taken from PubChem BioAssay AID1159580 (chemical genetic matrix, 2015).
# About 2,000 (36%) of roughly 5,500 compounds were called active. Another 18% or so got no clear call; they are omitted. Some of the results follow. Unmarked numbers belong to inactive results. Rule as the data show it: active = normalized growth mostly below about 0.91 (no sharp cut-off); inconclusive = no clear call, values can overlap the other calls; inactive = mostly above about 0.92.
# Assay: chemical genetic growth profiling, strain panel (AID 1159580);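 also: tested at 20 µM; growth read once vehicle control cultures reached saturation at 30 °C; 1 = growth at the plate median or of vehicle wells; lower values mean less growth of the strain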
# Details: S. cerevisiae deletion strains, growth OD
smiles,measurement,setting,value
CC1=C(/C=C/C(C)=C/C=C/C(C)=C/C=C/C=C(C)/C=C/C=C(C)/C=C/C(=O)[C@]2(C)C[C@@H](O)CC2(C)C)C(C)(C)C[C@H](O)C1,normalized growth,"locus YAL021C, strain ccr4, active compounds read low",1.05
same,normalized growth,"locus YAL026C, strain drs2, active compounds read low",1.06
same,normalized growth,"locus YAL030W, strain snc1, active compounds read low",1.01
same,normalized growth,"locus YBL061C, strain skt5, active compounds read low",1.03
same,normalized growth,"locus YBR009C, strain hhf1, active compounds read low",0.996
same,normalized growth,"locus YBR023C, strain chs3, active compounds read low",1.03
same,normalized growth,"locus YBR171W, strain sec66, active compounds read low",1.03
same,normalized growth,"locus YBR231C, strain swc5, active compounds read low",0.995
same,normalized growth,"locus YBR279W, strain paf1, active compounds read low",1.05
same,normalized growth,"locus YCL011C, strain gbp2, active compounds read low",1.01
same,normalized growth,"locus YCL016C, strain dcc1, active compounds read low",1.02
same,normalized growth,"locus YCL069W, strain vba3, active compounds read low",1.04
same,normalized growth,"locus YCR088W, strain abp1, active compounds read low",1.02
same,normalized growth,"locus YDL005C, strain med2, active compounds read low",1.03
same,normalized growth,"locus YDL040C, strain nat1, active compounds read low",1.02
same,normalized growth,"locus YDR001C, strain nth1, active compounds read low",1.02
same,normalized growth,"locus YDR069C, strain doa4, active compounds read low",1.05
same,normalized growth,"locus YDR137W, strain rgp1, active compounds read low",1.05
same,normalized growth,"locus YDR159W, strain sac3, active compounds read low",0.98
same,normalized growth,"locus YDR195W, strain ref2",0.978
same,normalized growth,"locus YDR297W, strain sur2, active compounds read low",1.02
same,normalized growth,"locus YDR334W, strain swr1, active compounds read low",1.02
same,normalized growth,"locus YDR335W, strain msn5, active compounds read low",1.03
same,normalized growth,"locus YDR392W, strain spt3, active compounds read low",0.984
same,normalized growth,"locus YEL003W, strain gim4, active compounds read low",0.997
same,normalized growth,"locus YEL037C, strain rad23, active compounds read low",1.02
same,normalized growth,"locus YEL061C, strain CIN8 (second series), active compounds read low",1.04
same,normalized growth,"locus YER015W, strain faa2, active compounds read low",1.04
same,normalized growth,"locus YER016W, strain bim1, active compounds read low",1.03
same,normalized growth,"locus YER111C, strain swi4, active compounds read low",1.03
same,normalized growth,"locus YER155C, strain BEM2 (second series), active compounds read low",1.03
same,normalized growth,"locus YFR010W, strain ubp6, active compounds read low",1.02
same,normalized growth,"locus YGL167C, strain pmr1, active compounds read low",1.03
same,normalized growth,"locus YGL173C, strain kem1, active compounds read low",1
same,normalized growth,"locus YGL227W, strain vid30, active compounds read low",1.02
same,normalized growth,"locus YGL240W, strain doc1, active compounds read low",0.968
same,normalized growth,"locus YGL253W, strain hxk2, active compounds read low",1.03
same,normalized growth,"locus YHR013C, strain ard1, active compounds read low",1.03
same,normalized growth,"locus YHR027C, strain rpn1, active compounds read low",1
same,normalized growth,"locus YHR030C, strain SLT2, active compounds read low",0.991
same,normalized growth,"locus YHR079C, strain IRE1, active compounds read low",0.987
same,normalized growth,"locus YHR142W, strain chs7, active compounds read low",1.06
same,normalized growth,"locus YJL092W, strain hpr5, active compounds read low",1.02
same,normalized growth,"locus YJL095W, strain BCK1 (second series), active compounds read low",1.02
same,normalized growth,"locus YJL095W, strain BCK1, active compounds read low",1.01
same,normalized growth,"locus YJL115W, strain asf1, active compounds read low",1.02
same,normalized growth,"locus YJL129C, strain trk1, active compounds read low",1.05
same,normalized growth,"locus YJL154C, strain vps35, active compounds read low",1.01
same,normalized growth,"locus YJL164C, strain tpk1, active compounds read low",1.02
same,normalized growth,"locus YJL166W, strain qcr8, active compounds read low",1.04
same,normalized growth,"locus YJR066W, strain TOR1, active compounds read low",0.942
same,normalized growth,"locus YKL160W, strain elf1, active compounds read low",1.02
same,normalized growth,"locus YKR026C, strain gcn3, active compounds read low",1.04
same,normalized growth,"locus YKR091W, strain srl3, active compounds read low",1.01
same,normalized growth,"locus YLL001W, strain dnm1, active compounds read low",1
same,normalized growth,"locus YLL026W, active compounds read low",1.02
same,normalized growth,"locus YLL041C, strain sdh2, active compounds read low",1.03
same,normalized growth,"locus YLR027C, strain aat2, active compounds read low",1.02
same,normalized growth,"locus YLR113W, strain HOG1, active compounds read low",0.991
same,normalized growth,"locus YLR221C, strain rsa3, active compounds read low",1
same,normalized growth,"locus YLR258W, strain gsy2, active compounds read low",1.02
same,normalized growth,"locus YLR262C, strain YPT6 (second series), active compounds read low",1.02
same,normalized growth,"locus YLR320W, strain mms22, active compounds read low",0.981
same,normalized growth,"locus YLR342W, strain FKS1, active compounds read low",1.04
same,normalized growth,"locus YLR357W, strain rsc2, active compounds read low",1.06
same,normalized growth,"locus YLR370C, strain arc18, active compounds read low",1.02
same,normalized growth,"locus YLR384C, strain iki3, active compounds read low",1.01
same,normalized growth,"locus YML120C, strain ndi1, active compounds read low",0.986
same,normalized growth,"locus YMR058W, strain fet3, active compounds read low",1.05
same,normalized growth,"locus YMR125W, strain sto1, active compounds read low",1.02
same,normalized growth,"locus YMR129W, active compounds read low",1.02
same,normalized growth,"locus YMR205C, strain PFK2, active compounds read low",0.995
same,normalized growth,"locus YMR231W, strain pep5, active compounds read low",1.04
same,normalized growth,"locus YNL071W, strain lat1, active compounds read low",1.03
same,normalized growth,"locus YNL183C, strain NPR1, active compounds read low",0.944
same,normalized growth,"locus YNL209W, strain ssb2, active compounds read low",1.02
same,normalized growth,"locus YNL248C, strain rpa49, active compounds read low",1.12 [resistant] (active)
same,normalized growth,"locus YNL322C, strain KRE1 (second series), active compounds read low",1.03
same,normalized growth,"locus YNR049C, strain mso1, active compounds read low",1.01
same,normalized growth,"locus YOR001W, strain rrp6, active compounds read low",1.01
same,normalized growth,"locus YOR070C, strain gyp1, active compounds read low",1.02
same,normalized growth,"locus YOR080W, strain dia2, active compounds read low",1.03
same,normalized growth,"locus YOR083W, strain WHI5, active compounds read low",0.993
same,normalized growth,"locus YOR106W, strain vam3, active compounds read low",1.05
same,normalized growth,"locus YOR231W, strain MKK1, active compounds read low",1.01
same,normalized growth,"locus YOR265W, strain rbl2, active compounds read low",1.02
same,normalized growth,"locus YOR270C, strain vph1, active compounds read low",1.16
same,normalized growth,"locus YOR290C, strain snf2, active compounds read low",1.04
same,normalized growth,"locus YPL051W, strain arl3, active compounds read low",1.06
same,normalized growth,"locus YPL078C, strain atp4, active compounds read low",1.05
same,normalized growth,"locus YPL106C, strain sse1, active compounds read low",1.05
same,normalized growth,"locus YPL240C, strain hsp82, active compounds read low",1.01
same,normalized growth,"locus YPL256C, strain CLN2, active compounds read low",0.995
